Source: PubChem (Johns Hopkins Ion Channel Center)
KCNQ2 pot: enhances the rat KCNQ2 potassium channel; O88943; CHO-K1 KCNQ2, FluxOR thallium flux fluorescence; hits give high values; B-score at 10 µM; 310,000 tested, 0.54% active; AID 2239;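 active = fluorescence ratio B-score at least 3 SD of library B-scores, with initial fluorescence B-score within 3 of them, cut at about 5.3 in these data; same plate scores as AID 2156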;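 note: B-score of peak minus minimum over baseline fluorescence ratio after K+ and Tl+ stimulus; positive B-score means potentiation of KCNQ2 with more thallium influx and brighter signal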
Target sequence (O88943 whole entry, looked up): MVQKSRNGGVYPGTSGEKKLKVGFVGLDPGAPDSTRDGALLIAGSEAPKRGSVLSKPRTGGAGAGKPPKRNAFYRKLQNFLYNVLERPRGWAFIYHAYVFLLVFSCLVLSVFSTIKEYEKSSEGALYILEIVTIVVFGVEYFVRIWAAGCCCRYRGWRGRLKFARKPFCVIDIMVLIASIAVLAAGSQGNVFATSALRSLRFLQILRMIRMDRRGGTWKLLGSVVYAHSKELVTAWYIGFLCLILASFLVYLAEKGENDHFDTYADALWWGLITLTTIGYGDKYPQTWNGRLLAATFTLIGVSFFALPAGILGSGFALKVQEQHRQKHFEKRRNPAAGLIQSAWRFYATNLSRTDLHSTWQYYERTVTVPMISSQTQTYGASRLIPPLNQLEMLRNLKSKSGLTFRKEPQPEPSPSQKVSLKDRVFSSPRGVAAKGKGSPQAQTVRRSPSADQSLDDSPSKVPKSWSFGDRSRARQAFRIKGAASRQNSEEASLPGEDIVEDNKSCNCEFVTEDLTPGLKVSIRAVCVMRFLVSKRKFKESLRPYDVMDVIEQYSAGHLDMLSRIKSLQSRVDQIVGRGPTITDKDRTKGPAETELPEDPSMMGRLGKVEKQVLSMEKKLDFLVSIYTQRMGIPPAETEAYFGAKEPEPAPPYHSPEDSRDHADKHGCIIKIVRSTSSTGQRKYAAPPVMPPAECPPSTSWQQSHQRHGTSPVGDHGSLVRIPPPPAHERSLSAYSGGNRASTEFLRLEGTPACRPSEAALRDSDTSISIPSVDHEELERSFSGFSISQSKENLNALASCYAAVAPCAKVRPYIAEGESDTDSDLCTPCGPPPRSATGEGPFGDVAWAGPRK
KCNQ2 block: KCNQ2 (rat) channel inhibition. O88943. CHO-K1 KCNQ2, FluxOR thallium flux, 20 min; hits give low values. B-score at 10 µM. 310,000 tested, 1.1% active;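 active = fluorescence ratio B-score at most minus 3 library SDs, with starting brightness B-score within 2 library SDs, cut at about -5.5 in these data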
An asterisk follows results filed as active; i = inactive; . = no result shown. Shown are actives, neighbours in structure and some others; about 1.6% of the full set was active somewhere.

SMILES | KCNQ2 pot | KCNQ2 block
Cc1c(O)nc(SCC(=O)Nc2ccc3c4c(cccc24)CC3)n(-c2ccccc2)c1=O | 11.7* | i
CCCn1c(SCC(=O)NCC)nc2sc3c(c2c1=O)CCC3 | . | i
CCCC/C(O)=C1\C(=O)CC(C)(C)CC1=NCCCCCC(=O)O | . | i
COc1ccc2c(C)cc(SCC(=O)Nc3nsc(-c4ccc(C)cc4)n3)nc2c1 | -6.35 | -6.35*
COc1ccc(CC(NC(C)=O)C(=O)NC2CCN(S(=O)(=O)c3ccc(NC(C)=O)cc3)CC2)c(OC)c1 (configuration not stated) | . | i
CC(C)OC(=O)CSc1nnc(CNc2cccc(Cl)c2)n1C | 0.01 | i
CCCCN(C(=O)C(C)Oc1ccc(Br)cc1)c1c(N)n(Cc2ccccc2)c(=O)[nH]c1=O (configuration not stated) | 0.51 | i
COC(=O)c1cc(S(=O)(=O)NCc2cc(OC)c(OC)c(OC)c2)cn1C | . | i
NC(=O)c1ccc(NC(=O)COc2cccc3ccccc23)cc1 | 0.03 | i
CCN=C(NCC)SC1CC(=O)N(c2cccc(OC)c2)C1=O (configuration not stated) | -5.8 | -5.8*
CCc1cccc(C)c1NC(=O)COC(=O)C1CCN(S(=O)(=O)c2ccccc2)CC1 | 1.87 | i
COc1ccc(C(=O)Nc2cccc3ccccc23)cc1 | . | i
CNC(=O)c1ncoc1-c1ccc(Cl)cc1 | . | i
Cc1cccc(N(C(=O)c2ccco2)C(C(=O)NC2CCCC2)c2ccco2)c1C (configuration not stated) | . | i
Cc1cc(C)cc(NC(=O)Cn2c(-c3ccccc3Cl)nc3ccccc32)c1 | 1.06 | i
O=C(c1ccc2ccccc2c1)N1CCN(c2ccccc2)CC1 | -5.58 | -5.58*
CCCN(CC1CC1)C(=O)CSc1ncnc2sccc12 | . | i
Cc1cc(C)c(C#N)c(Sc2ccc(N)cc2)n1 | 0.71 | i
CCN1CCN(CCNC(=O)CCCn2nc(C)c3c(C)n(-c4ccc(C)cc4)nc3c2=O)CC1 | . | i
COC(=O)c1ccccc1NC(=O)c1ccc(COc2cccc3ccccc23)o1 | -6.46 | -6.46*
COc1ccccc1CNC(=O)CN(Cc1ccc(Cl)cc1)S(C)(=O)=O | -5.88 | -5.88*
N#CCCN/N=C(/Cc1nc2ccccc2[nH]1)c1cccc(Cl)c1 | -5.98 | -5.98*
Cc1cc(C)c(S(=O)(=O)c2cccc(C)c2C)c(=O)[nH]1 | 0.01 | i
COc1ccc(-c2c[n+]3c4n2CCCCC4=C(c2ccccc2)C3)cc1 | -6.15 | -6.15*
CC(OC(=O)C1=COCCO1)C(=O)Nc1ccc(Cl)cn1 (configuration not stated) | 0.68 | i
SMILES | KCNQ2 pot | KCNQ2 block
Cc1ccc(-n2nc3c(c2NC(=O)/C=C\c2ccc4c(c2)OCO4)CSC3)c(C)c1 | . | i
Cc1oc(-c2ccccc2F)nc1CS(=O)(=O)CC(=O)N1CCN(c2ccccc2)CC1 | 0.55 | i
CCC1(CC)Cc2ccccc2-c2nc(-c3ccccc3)oc(=O)c21 | . | i
O=C(CSc1ncnc2c1cnn2CCc1ccccc1)Nc1cccc(C(F)(F)F)c1 | -6.73 | -6.73*
OC(COCc1ccccc1)CN1CCc2ccccc2C1 (configuration not stated) | 0.04 | i
CC(C)(C)n1nnnc1C(c1ccc(C(F)(F)F)cc1)N(Cc1ccc(F)cc1)Cc1ccco1 (configuration not stated) | -6.54 | -6.54*
CN(C)c1ccc(C(=O)Nc2ccc(O)c3c(=O)cc(-c4ccccc4Cl)oc23)cc1 | -5.85 | -5.85*
COc1ccc(NC(=O)C(=O)N/N=C(\C)CC(=O)Nc2cc(C)ccn2)c(OC)c1 | 1.03 | i
O=C(NCCNC(=O)c1ccccn1)c1ccc(-c2ccccc2)cc1 | 1.19 | i
Cc1ccccc1CN1C[C@@H]2C[C@@H](c3cnc(N4CCOCC4)s3)N3CCC[C@@]23C1=O | . | i
Cc1ccccc1NS(=O)(=O)c1ccc(C(=O)NCC(c2ccco2)N2CCCCC2)cc1 (configuration not stated) | -6.67 | -6.67*
O=C(c1cc2c(s1)-c1ccccc1OC2)N1CCc2ccccc2C1 | -5.57 | -5.57*
COc1ccc(-n2c(=O)c3c4c(sc3n3c(=S)[nH]nc23)COC(C(C)C)C4)cc1 (configuration not stated) | . | i
O=C(Cc1nc2ccccc2[nH]1)c1ccc(Cl)cc1 | . | i
O=C(O)c1cc(NC(=O)c2ccc(Cl)c([N+](=O)[O-])c2)cc(C(=O)O)c1 | 0.26 | i
CCCCN1CC(=O)N2[C@H](c3ccc(Cl)cc3)[C@@H]3C(=O)N(CC)C(=O)[C@@H]3[C@]2(C)C1=O | . | i
COc1cccc(N2CCN(c3ccc([N+](=O)[O-])cn3)CC2)c1 | 0.54 | i
CCN(C(=S)NC(=O)c1ccccc1Br)C1CCCCC1 | 11.7* | i
CC(=O)N1CCOc2ccc(S(=O)(=O)NCc3ccccc3Cl)cc21 | . | i
COc1ccc(S(=O)(=O)N2CCCC(C(=O)N3CCN(C)CC3)C2)cc1Cl (configuration not stated) | . | i
CC(C)n1c(=S)[nH]c2ccccc2c1=O | 0.52 | i
OCCNNC(=S)NC1CC2C=CC1C2 (configuration not stated) | . | i
NS(=O)(=O)c1ccc(O)c(NC(=O)c2ccc([N+](=O)[O-])o2)c1 | . | i
c1ccc(C(c2nnnn2Cc2ccco2)N2CCN(c3nc4ccccc4s3)CC2)cc1 (configuration not stated) | . | i
COc1ccccc1COCC(O)CNCCc1ccc(C(F)(F)F)cc1 (configuration not stated) | . | i
SMILES | KCNQ2 pot | KCNQ2 block
C/C(CC(=O)NC(C)(C)C)=N\NC(N)=S | . | i
O=C(OC(C(=O)Nc1ccc(Cl)cc1C(F)(F)F)c1ccccc1)C1=COCCO1 (configuration not stated) | . | i
COC(=O)c1cc2nc(-c3ccccc3)cc(C)n2n1 | 1.56 | i
CC1CCC(C(C)C)C2=C1C(C#N)(C#N)C(C#N)(C#N)C(c1ccccc1)N2 (configuration not stated) | -7.84 | -7.84*
CCOc1ccccc1NC(=O)c1ccccc1-c1ccccc1 | -5.58 | -5.58*
Cc1ccc(S(=O)(=O)N(CC(=O)NCc2ccco2)Cc2ccc(F)cc2)cc1 | -7.28 | -7.28*
C/C=C(/C)C(=O)OC1c2c(ccc3ccc(=O)oc23)OC(C)(C)C1OC(=O)/C(C)=C\C (configuration not stated) | -9.9 | -9.9*
CCn1c(=O)c2sccc2n(Cc2cccc(C)c2)c1=O | 0.14 | i
COc1ccc(-n2cccc2/C=C/[N+](=O)[O-])cc1 | -6.46 | -6.46*
CCc1nc(SCC(=O)N2CCCC2)c2c(=O)n(C)c(=O)n(C)c2n1 | 0.95 | i
Clc1ccc(CSc2nnc(CNc3cccc(Cl)c3)o2)cc1 | -5.7 | -5.7*
Cc1ccc(-c2noc(CCCOc3ccc(Cl)cc3Cl)n2)cc1 | -7.26 | -7.26*
COc1ccc(-c2cc(N)n(S(=O)(=O)c3ccc(F)cc3)n2)cc1OC | 1.39 | i
CCCn1c(=O)c(C(=O)NCc2ccncc2)c(O)c2ccccc21 | 0.05 | i
CCCCNc1c(-c2ccc(SC3CCCCC3)cc2)nc2ccccn12 | . | i
